SMILES strings stand for the structures. This is part of a sample that, as a whole, favours compounds with a hit. Of some 83,000 tested, about 20% had one in any assay.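 Negative percent growth values reflect cell death: -40 means 40% of the cells present at the start died, and -100 means all died.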 A number with no mark means an inactive call. Activity calls are given as the source filed them. The calls were made as follows: active = growth percent below 10; inactive = the rest.

Results on 40 compounds are retold here after PubChem BioAssay (NCI).

The subject of one experiment is NCI-H460 lung. Put plainly: NCI-60 one-dose screen, 48 h (100 = growth as untreated, 0 = no growth, -100 = all killed). The settings on record: 10 µM unless noted.
As to `CCOC(=O)c1csc(NC(=O)COc2ccc(/C=C3\Oc4ccccc4C3=O)cc2)n1`, the growth is 95.4%.

Turning to `CC(C)C1=NOC(=O)C1=Cc1cn(-c2ccccc2)nc1-c1ccc(F)cc1`, the growth was 76.8%.

For `CCOC(=O)C/C(=N\Nc1cc(=O)[nH]c2ccc(Br)cc12)C(=O)OCC`, the growth is 101%.

For the compound `Cc1cc(=O)n(C(=O)Nc2ccccc2Cl)c2cc(O)ccc12`, the growth is 100%.

As for `CSc1nnc(-c2cc3c([nH]c4ccccc43)c(-c3cccc(O)c3)n2)n1-c1ccccc1`, the growth was 12.1%.

Another experiment has as its system HOP-92 NSCLC. The experiment is described as above. The settings on record: 10 µM unless noted.
Consider `COc1ccc(OC)c(/C=N/Nc2ncnc3c2c(C)nn3C)c1`, for which the growth is 96.2%.

As to `Cc1c[n+](Cc2ccc3ccccc3c2)cn1Cc1ccc2ccccc2c1`, the growth was -20.9% (active).

As for `COc1cc(OC)c(/C=C/C(=O)c2c(OC)cccc2OC)c(OC)c1`, the growth is -1.46% (active).

In the case of `COC(=O)c1c(C)nc(C)c2c1C(=O)C(Br)=C(NCc1ccccc1)C2=O`, the growth was 86.9%.

Regarding `CCNCCNc1cc(-c2ccc(C(F)(F)F)cc2)c(C#N)c2nc3ccccc3n12`, the growth is -81.2% (active).

On to `CSc1nc2ccccc2cc1/C=[N+](\[O-])c1ccccc1`, for which the growth is 53.2%.

Consider `CC(=O)Oc1ccc(N2C(=O)C(Cl)=C(Nc3cccc(C(F)(F)F)c3)C2=O)cc1`, for which the growth is 99.7%.

On to `CC(=O)Oc1ccc(C)cc1C`, for which the growth was 105%.

`O=C(Nc1ccc(Oc2cccc(Cl)c2)c(Cl)c1)c1cnccn1`: the growth is 62%.

For `CCC(=O)Oc1ccc(-c2ccccc2)cc1Br`, the growth was 87.7%.

Consider `CCN(CC)CC(O)COc1c(Br)c(Br)c(Br)c2c1OC(C)(C)C2` (stereo not given), for which the growth was 28.1%.

Regarding `Fc1cc2c(cc1Cl)N(c1ncnc3ccc(-c4ccc5n[nH]nc5c4)cc13)CC2`, the growth was 31.5%.

Take `Nc1c(C(=O)Nc2ccncc2)sc2nc3c(cc12)C(O)CCC3` (stereo not given): the growth is 88.2%.

On to `CCOC(=O)c1cc2c(n1Cc1cc(OC)c(OC)c(OC)c1)-c1nc(N)sc1CCC2`, for which the growth was 42%.

As to `Cc1ccc(Nn2c(SCC(=O)Nc3nc(-c4ccccc4)cs3)nc(C)c2C)cc1`, the growth was 59.9%.

As to `O=C(NCc1ccc(Cl)cc1Cl)C1CCC(=O)N1c1cccs1` (stereo not given), the growth was 103%.

For `COc1cc(C2c3cc(OC(C)=O)c(OC)cc3CC3C(=O)OCC32)ccc1OC(C)=O` (stereo not given), the growth is 53.7%.

Take `CCOC(=O)c1ccc(NC(=O)c2nc(-c3cc(OC)c(OC)c(OC)c3)n(-c3ccc(Cl)cc3)n2)cc1`: the growth was 71.8%.

Consider `Cc1nc2sc(C(=O)Nc3cccc(Br)c3)c(N)c2cc1C(O)c1ccccc1` (stereo not given), for which the growth is 76.3%.

For `OB1OCc2cc(/C=C/c3cccc(C(F)(F)F)c3)ccc21`, the growth is -27.9% (active).

In the case of `COC(=O)[C@@H](CCCCNC(=O)[C@]12CCC(C)(C)C[C@@H]1C1=CC[C@@H]3[C@@]4(C)C/C(=C/c5ccco5)C(=O)C(C)(C)[C@@H]4CC[C@@]3(C)[C@]1(C)CC2)NC(=O)[C@]12CCC(C)(C)C[C@@H]1C1=CC[C@@H]3[C@@]4(C)C/C(=C/c5ccco5)C(=O)C(C)(C)[C@@H]4CC[C@@]3(C)[C@]1(C)CC2`, the growth was 114%.

Turning to `COc1c(C(=O)Nc2ccc(C)c(Br)c2)ccc2ccccc12`, the growth was 105%.

Take `COC(=O)CC[C@@H]1O[C@@H](c2cccc(C(F)(F)F)c2)[C@@H](O)[C@H]1O`: the growth is 84.3%.

As to `COc1ccc(/C=C(\C#N)n2nnc3cc(F)c(F)cc32)cc1`, the growth was 72.3%.

Regarding `CCCC/C(CC)=N\NS(=O)(=O)c1ccc([N+](=O)[O-])cc1`, the growth was 91.6%.

As to `CCC(C(=O)[C@@H](C)[C@@H](O)[C@H](C)[C@@H]1O[C@@H]([C@@H](CC)C(=O)ONC(=O)c2ccccc2)CC[C@@H]1C)[C@H]1O[C@]2(C=CC(=O)[C@]3(CC[C@@](C)([C@H]4CC[C@](O)(CC)[C@H](C)O4)O3)O2)[C@H](C)C[C@@H]1C` (stereo not given in full), the growth was -62.2% (active).

Consider `COC(=O)[C@]12CCC(C)(C)C[C@H]1[C@H]1/C(=N/OCCc3nn[nH]n3)C[C@@H]3[C@@]4(C)CC[C@H](OC(C)=O)C(C)(C)[C@@H]4CC[C@@]3(C)[C@]1(C)CC2`, for which the growth was 49.9%.

On to `N#CC(C#N)N=Nc1ccc(Br)cc1`, for which the growth is -34.1% (active).

As for `CCOC(=O)NC(C)C`, the growth is 79.6%.

On to `CCCNC(=O)Nc1ccc2cc3ccc(NC(=O)NCCC)cc3nc2c1`, for which the growth is 79.2%.

`C=CCN=c1sc2c(n1NC(=O)c1cc3ccc1CCc1ccc(cc1)CC3)C(=O)c1ccccc1C2=O`: the growth was 21.5%.

Consider `Cc1ccc2c(n1)C(=O)C(Br)=C(CC(C)C)C2=O`, for which the growth is 80.4%.

Turning to `CC(C)COc1nc2c(c(=O)n(C)c(=O)n2C)n1C`, the growth is 93.7%.

In the case of `Cc1ccccc1/C=C/C(=O)c1cccc(OCCCCOc2cccc(C(=O)/C=C/c3ccccc3C)c2)c1`, the growth is 93.6%.

With `COc1ccc2cc1Oc1ccc(cc1)C[C@H]1c3c(cc4c(c3Oc3cc5c(cc3OC)CCN(C)[C@@H]5C2)OCO4)CCN1C`, the growth was 52.6%.

On to `CCOC(=O)c1csc(NC(=O)COc2ccc(/C=C3\Oc4ccccc4C3=O)cc2)n1`, for which the growth was 102%.

As to `CC(C)C1=NOC(=O)C1=Cc1cn(-c2ccccc2)nc1-c1ccc(F)cc1`, the growth was 89.8%.

In the case of `CCOC(=O)C/C(=N\Nc1cc(=O)[nH]c2ccc(Br)cc12)C(=O)OCC`, the growth is 76.2%.

For `Cc1cc(=O)n(C(=O)Nc2ccccc2Cl)c2cc(O)ccc12`, the growth is 79.7%.

Take `CSc1nnc(-c2cc3c([nH]c4ccccc43)c(-c3cccc(O)c3)n2)n1-c1ccccc1`: the growth is 48.7%.
